The structures appear in SMILES notation. Values without a mark were called inactive. Inconclusive results are not listed. The source made the active and inactive calls. Unless noted, calls come from the whole dose curve; as a rule, active = well fitted curve in the direction sought with a large enough effect; inconclusive = small, poorly fitted or top-dose-only effect, or another doubt; inactive = no such curve, though single readings can be large; an effect the other way counts as inactive or inconclusive.

Experiment [1] is described as follows: AP1 Signaling Pathway (AID 357; active = well fitted curve in either direction with a large enough effect, not every such curve was filed as active;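 note: ME-180 reporter cells stimulated with EGF at its EC50 level; % is set by controls: 0 for no effect and ±100 for the full control effect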). Conditions: ME-180 AP-1-bla reporter, EGF-induced, beta-lactamase ratio, 5 h; at 17.2 µM (top of the series) unless noted. The procedure, abridged:
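Read-out was the 460nm/530nm emission ratio (excitation 405nm) after CCF4 loading for 2.5 hours at room temperature. Cells carried an AP-1-driven beta-lactamase reporter, were stimulated with EC50 EGF plus compound for 5 hours, and AC50 values came from titrations.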

The target in experiment [2] is Glucocorticoid receptor (Homo sapiens) (UniProt P04150). The experiment can be described thus: GR-GFP Redistribution (AID 450;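 active = compounds whose dose series gives a full or clear partial fitted curve of increased nuclear translocation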; note: potency is the fitted concentration of half-maximal effect).
Sequence of Glucocorticoid receptor (Homo sapiens) (P04150 whole entry, looked up, the tested form may be a part): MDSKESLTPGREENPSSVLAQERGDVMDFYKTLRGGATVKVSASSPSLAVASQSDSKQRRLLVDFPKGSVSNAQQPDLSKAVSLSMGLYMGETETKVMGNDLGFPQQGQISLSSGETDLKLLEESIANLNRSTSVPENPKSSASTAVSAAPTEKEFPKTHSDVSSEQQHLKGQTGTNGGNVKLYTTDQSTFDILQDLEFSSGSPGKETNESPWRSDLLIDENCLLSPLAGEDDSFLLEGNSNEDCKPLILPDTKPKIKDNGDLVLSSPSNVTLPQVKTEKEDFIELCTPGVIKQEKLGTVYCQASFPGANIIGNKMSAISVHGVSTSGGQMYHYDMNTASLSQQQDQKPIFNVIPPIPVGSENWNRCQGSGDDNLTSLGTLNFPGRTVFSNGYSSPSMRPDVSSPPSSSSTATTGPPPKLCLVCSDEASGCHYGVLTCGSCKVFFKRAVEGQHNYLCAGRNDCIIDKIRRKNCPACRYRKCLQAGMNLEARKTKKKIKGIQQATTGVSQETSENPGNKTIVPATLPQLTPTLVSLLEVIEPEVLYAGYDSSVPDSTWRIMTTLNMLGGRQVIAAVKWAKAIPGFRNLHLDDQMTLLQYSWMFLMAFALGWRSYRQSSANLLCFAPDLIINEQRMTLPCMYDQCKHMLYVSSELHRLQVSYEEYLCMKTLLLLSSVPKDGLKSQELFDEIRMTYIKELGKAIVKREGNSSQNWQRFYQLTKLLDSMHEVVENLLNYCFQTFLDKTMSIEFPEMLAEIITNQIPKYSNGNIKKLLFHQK
Experiment [3] has as its target Cytochrome P450 1A2 (Homo sapiens) (UniProt P05177). Kind of experiment: p450-cyp1a2 (AID 410; calls by dose curve; note: potency is the fitted concentration of half-maximal effect;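 for activity change, negative = inhibition: -100% = full effect of reference inhibitor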). A digest of the protocol:
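Human CYP1A2 (20nM) demethylated Luciferin-ME at its Km (100uM) in 100mM KPO4. After 10 min compound preincubation, NADPH regeneration ran the reaction 60 min at room temperature. Luciferin was read by luminescence, normalized to 57 uM furafylline.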

Experiment [4] is described as follows: Stat Signaling Pathway (AID 446; active = well fitted curve in either direction with a large enough effect, not every such curve was filed as active;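 note: ME-180 cervical cancer cells given 40 pM IL-6 alongside compound; SIE-controlled beta-lactamase reporter measured as 460/530 nm FRET emission ratio; % is set by controls: 0 for no effect and ±100 for the full control effect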). To be noted: ME-180 (cervical carcinoma) SIE beta-lactamase reporter, IL-6 stimulated, 5 h; at 17.2 µM (top of the series) unless noted. A digest of the protocol: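 IL-6/STAT signaling read in ME-180 cells via an SIE beta-lactamase reporter. Stimulus was 40 pM IL-6 (its AC50) for 5 hrs, so both activation and inhibition register.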
Experiment [5] concerns the target Glucocorticoid receptor (Homo sapiens) (UniProt P04150). The experiment can be described thus: GR-EFC Redistribution (AID 451; calls by dose curve; note: potency is the fitted concentration of half-maximal effect). To be noted: CHO-K1 GR-EFC translocation, beta-gal luminescence, 2 h. The procedure, abridged:
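Translocation of GR-ED fusion to nuclear EA restores b-gal, read by luminescence after 1 h room-temperature detection. Engineered CHO-K1 biosensor cells, 1,000/well, exposed 2 h at 37 C to titrations up to 46 uM final.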

For experiment [6], the target named is 3',5'-cyclic-AMP phosphodiesterase 4B (Homo sapiens) (UniProt Q07343). The experiment can be described thus: qHTS Assay for Inhibitors of PDE-IV (AID 607; active = well fitted activation curve with a large enough effect in the main read-out, with a control signal flat, not every such curve was filed as active; note: % of control where 0% means no effect). A digest of the protocol:
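Live HEK293 cells with a modified cyclic nucleotide-gated (CNG) channel report intracellular cAMP via membrane-potential dye fluorescence (ex 535/em 590 nm). Endogenous PDE-IV was targeted. Compounds were tested at up to 22.9 uM final; RO 20-1724 100 uM served as control.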
A general note: Quantitative high-throughput screening tests each substance at several concentrations.

Experiment [7] is described as follows: NFAT Signaling Pathway (AID 444; active = well fitted curve in either direction with a large enough effect, not every such curve was filed as active;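 note: carbachol stimulus at about its EC50 of 1 µM final; % is set by controls: 0 for no effect and ±100 for the full control effect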). Conditions: Jurkat NFAT-bla M1, carbachol, beta-lactamase ratio, 5 h; at 17.2 µM (top of the series) unless noted. A digest of the protocol:
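Read-out: CCF4 FRET ratio (460 nm/530 nm) after 1 h RT dye loading, used for %activity and AC50 from titration series. Cells: Jurkat NFAT-β-lactamase/M1 line, treated with compound plus 1 uM carbachol for 5 h, 37 °C.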

In experiment [8] the target is Guanine nucleotide-binding protein G(i) subunit alpha-1 (Homo sapiens) (UniProt P63096). The experiment can be described thus: qHTS Assay for Inhibitors of RGS12 GoLoco Motif Activity (Green Fluorophore) (AID 879).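 Note: 0% = labeled peptide with Gαi1 and full inhibition = labeled peptide alone without protein; negative values mean loss of peptide binding seen as reduced polarization.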 The procedure, abridged: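 Fluorescence polarization assay: 50 nM Gαi1 with 10 nM FITC-labeled RGS12 GoLoco peptide in 10 mM Tris pH 7.5, 150 mM NaCl, 0.1 mM GDP, 0.05% NP40, 10 min at room temperature with compound.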
Sequence of Guanine nucleotide-binding protein G(i) subunit alpha-1 (Homo sapiens) (P63096 whole entry, looked up): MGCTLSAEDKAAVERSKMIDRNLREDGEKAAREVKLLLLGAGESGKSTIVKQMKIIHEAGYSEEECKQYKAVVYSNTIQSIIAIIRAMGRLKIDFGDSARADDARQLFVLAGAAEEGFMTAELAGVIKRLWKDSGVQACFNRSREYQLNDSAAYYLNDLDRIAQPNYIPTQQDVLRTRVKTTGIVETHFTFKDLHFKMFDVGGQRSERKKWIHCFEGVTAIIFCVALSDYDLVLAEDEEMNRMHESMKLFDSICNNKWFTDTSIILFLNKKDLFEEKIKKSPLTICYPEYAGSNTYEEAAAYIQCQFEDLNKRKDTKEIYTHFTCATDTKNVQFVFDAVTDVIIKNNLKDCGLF

Experiment [9] has as its target Cytochrome P450 3A4 (Homo sapiens) (UniProt P08684). Kind of experiment: qHTS Assay for Activators of Cytochrome P450 3A4 (AID 885). Note: nearly all actives have a fitted effect of over 65% in size. A digest of the protocol:
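Quantitative HTS format: compounds preincubated with 20nM human CYP3A4 and Luciferin-PPXE substrate at KM, reaction started by NADPH regeneration, stopped after 60 min, luciferase luminescence read 20 min later.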

Experiment [10] concerns the target Pyruvate kinase PKM (Homo sapiens) (UniProt P14618). Kind of experiment: qHTS Assay for Activators of Human Muscle Pyruvate Kinase (AID 954; active = well fitted curve in the direction sought with a large enough effect, not every such curve was filed as active;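 note: 0% = uninhibited enzyme and -100% = no enzyme or full thiadiazolimine inhibition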). The procedure, abridged: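 Enzyme was run at intermediate activity so both inhibitors and activators could be detected. ATP formed from ADP and PEP by 0.1 nM human PKM2 during a 1 h room-temperature incubation was quantified by coupled luciferase luminescence.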

Experiment [11] concerns the target Pyruvate kinase (Leishmania mexicana) (UniProt Q27686). The experiment can be described thus: qHTS Validation Assay for Activators of Leishmania Mexicana Pyruvate Kinase (AID 959). The procedure, abridged: (§1)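 Eight-point qHTS titrations; enzyme 0.2 nM LmPYK (E451W mutant); substrates 0.5 mM PEP, 0.1 mM ADP; 7 mM MgCl2; 1 h room temperature; PKLight luminescence normalized to neutral control.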

For experiment [12], the target named is Alpha-galactosidase A (Homo sapiens) (UniProt P06280). The experiment can be described thus: Counterscreen for Glucocerebrosidase Inhibitors: qHTS Assay for Human alpha-Galactosidase at pH 4.5 (AID 992). Note: 0% is about no effect. A digest of the protocol:
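Read-out is 4-methylumbelliferone fluorescence (365 nm excitation, 440 nm emission) after a pH 10 NaOH/glycine stop. Reactions held 2 nM enzyme and 80 uM substrate at pH 4.5 for 20 min at room temperature.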
On the technique in general: A counterscreen serves to expose hits that act by an unwanted route or on another target.

Experiment [13] concerns the target alpha-glucosidase (Oryza sativa, rice) (UniProt Q653V4). Kind of experiment: Counterscreen for Glucocerebrosidase Inhibitors: qHTS Assay for Rice alpha-Glucosidase at pH 5.0 (AID 997).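 Note: 0% = full activity with enzyme and -100% = basal without enzyme.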 A digest of the protocol:
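Rice alpha-glucosidase (4 nM final) with 400 uM 4-methylumbelliferyl-alpha-D-glucopyranoside in citrate buffer pH 5.0, 20 min at room temperature, stopped at pH 10; fluorescence 365/440 nm, compounds 0.7 nM–77 uM, AC50 from Hill fits.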

Experiment [14] is described as follows: qHTS Assay for Identification of Small Molecule Agonists for Thrombopoietin (TPO) Signaling Pathway (AID 917). Note: % is set by controls: 0 for no effect and ±100 for the full control effect. A digest of the protocol:
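Reporter: GpIIb promoter–luciferase in murine Ba/F3 expressing human TPO receptor. Pre-starved of IL-3 overnight; compounds with 26 pM TPO, 24 hrs, 37 C/5% CO2; luminescence read.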

Experiment [15] addresses Muscarinic acetylcholine receptor M1 (Rattus norvegicus) (UniProt P08482). The experiment can be described thus: qHTS Assay for Antagonists of Acetylcholine Muscarinic M1 Receptor: Kinetic Measurement of Intracellular Calcium Response (AID 943).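 Note: Fluo-4 calcium signal as peak divided by basal fluorescence over 4 min; nearly all actives have a fitted effect of over 75% in size.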 The procedure, abridged:
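CHO cells stably expressing rat M1 were loaded with no-wash Fluo-4 dye for 1 h at 37C, pre-incubated 10 min with compound, then challenged with EC80 carbachol (100 nM final); kinetic calcium read 4 min, peak/basal ratio.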

Experiment [16] has as its target Pyruvate kinase (Leishmania mexicana) (UniProt Q27686). Kind of experiment: qHTS Validation Assay for Inhibitors of Leishmania Mexicana Pyruvate Kinase (AID 945).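 Note: 0% = DMSO only neutral control wells.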 A digest of the protocol: as §1

Sequence of Cytochrome P450 1A2 (Homo sapiens) (P05177 whole entry, looked up): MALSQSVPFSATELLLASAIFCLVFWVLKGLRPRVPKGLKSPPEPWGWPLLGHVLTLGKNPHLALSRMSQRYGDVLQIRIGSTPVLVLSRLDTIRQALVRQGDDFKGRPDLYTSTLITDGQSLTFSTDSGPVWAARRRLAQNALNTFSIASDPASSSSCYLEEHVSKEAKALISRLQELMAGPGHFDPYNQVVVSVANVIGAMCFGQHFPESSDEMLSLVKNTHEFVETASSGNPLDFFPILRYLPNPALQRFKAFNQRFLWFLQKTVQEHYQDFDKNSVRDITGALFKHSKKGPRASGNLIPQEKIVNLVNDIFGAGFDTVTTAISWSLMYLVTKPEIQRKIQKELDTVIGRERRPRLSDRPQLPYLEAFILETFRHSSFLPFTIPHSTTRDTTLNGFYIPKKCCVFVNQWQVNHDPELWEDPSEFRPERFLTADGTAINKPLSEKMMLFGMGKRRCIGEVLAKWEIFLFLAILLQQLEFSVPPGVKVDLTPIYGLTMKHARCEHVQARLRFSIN
Sequence of 3',5'-cyclic-AMP phosphodiesterase 4B (Homo sapiens) (Q07343 whole entry, looked up): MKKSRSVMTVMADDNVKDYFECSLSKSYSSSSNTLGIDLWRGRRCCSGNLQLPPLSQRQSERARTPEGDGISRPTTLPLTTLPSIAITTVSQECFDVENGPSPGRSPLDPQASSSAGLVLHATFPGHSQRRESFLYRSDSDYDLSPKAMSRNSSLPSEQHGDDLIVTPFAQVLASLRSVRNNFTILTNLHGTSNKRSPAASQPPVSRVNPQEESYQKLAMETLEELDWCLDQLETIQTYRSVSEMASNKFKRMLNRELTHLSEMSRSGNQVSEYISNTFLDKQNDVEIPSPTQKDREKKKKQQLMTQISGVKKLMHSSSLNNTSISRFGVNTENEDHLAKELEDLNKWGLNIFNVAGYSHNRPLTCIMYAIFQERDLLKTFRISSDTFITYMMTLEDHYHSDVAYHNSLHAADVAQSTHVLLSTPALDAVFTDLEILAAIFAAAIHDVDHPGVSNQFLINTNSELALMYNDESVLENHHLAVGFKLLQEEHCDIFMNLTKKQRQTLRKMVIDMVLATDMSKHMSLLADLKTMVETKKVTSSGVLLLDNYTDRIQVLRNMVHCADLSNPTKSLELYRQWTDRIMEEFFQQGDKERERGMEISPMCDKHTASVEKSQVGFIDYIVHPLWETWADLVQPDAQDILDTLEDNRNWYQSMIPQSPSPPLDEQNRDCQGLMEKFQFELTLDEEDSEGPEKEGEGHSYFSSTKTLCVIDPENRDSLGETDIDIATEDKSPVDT
Sequence of Pyruvate kinase PKM (Homo sapiens) (P14618 whole entry, looked up): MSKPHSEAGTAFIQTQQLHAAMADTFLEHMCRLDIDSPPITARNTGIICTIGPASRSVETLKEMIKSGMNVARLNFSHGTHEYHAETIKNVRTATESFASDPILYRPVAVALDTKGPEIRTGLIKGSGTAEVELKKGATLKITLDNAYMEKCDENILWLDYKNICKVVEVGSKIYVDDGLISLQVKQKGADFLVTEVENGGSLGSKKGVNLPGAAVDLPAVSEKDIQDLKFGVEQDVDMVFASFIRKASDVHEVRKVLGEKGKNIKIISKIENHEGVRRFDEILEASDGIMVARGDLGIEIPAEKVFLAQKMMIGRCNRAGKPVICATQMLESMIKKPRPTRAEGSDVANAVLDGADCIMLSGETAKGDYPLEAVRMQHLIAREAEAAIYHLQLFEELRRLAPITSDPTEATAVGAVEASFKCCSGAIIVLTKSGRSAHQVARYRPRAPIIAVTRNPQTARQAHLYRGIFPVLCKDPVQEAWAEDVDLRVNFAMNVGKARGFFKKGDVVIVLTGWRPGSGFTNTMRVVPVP
Sequence of Alpha-galactosidase A (Homo sapiens) (P06280 whole entry, looked up): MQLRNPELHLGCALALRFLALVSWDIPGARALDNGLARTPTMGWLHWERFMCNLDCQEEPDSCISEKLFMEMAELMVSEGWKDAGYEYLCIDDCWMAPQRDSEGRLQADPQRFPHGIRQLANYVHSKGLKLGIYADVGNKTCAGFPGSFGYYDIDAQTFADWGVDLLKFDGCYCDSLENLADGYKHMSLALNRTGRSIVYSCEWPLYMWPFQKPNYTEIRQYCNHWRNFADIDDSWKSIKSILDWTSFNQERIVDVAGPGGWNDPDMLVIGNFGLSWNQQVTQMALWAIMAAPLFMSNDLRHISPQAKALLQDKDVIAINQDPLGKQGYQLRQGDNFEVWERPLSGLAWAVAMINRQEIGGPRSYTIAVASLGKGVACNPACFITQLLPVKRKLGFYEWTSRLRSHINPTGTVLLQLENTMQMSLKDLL
Sequence of Pyruvate kinase (Leishmania mexicana) (Q27686 2-499 E452W): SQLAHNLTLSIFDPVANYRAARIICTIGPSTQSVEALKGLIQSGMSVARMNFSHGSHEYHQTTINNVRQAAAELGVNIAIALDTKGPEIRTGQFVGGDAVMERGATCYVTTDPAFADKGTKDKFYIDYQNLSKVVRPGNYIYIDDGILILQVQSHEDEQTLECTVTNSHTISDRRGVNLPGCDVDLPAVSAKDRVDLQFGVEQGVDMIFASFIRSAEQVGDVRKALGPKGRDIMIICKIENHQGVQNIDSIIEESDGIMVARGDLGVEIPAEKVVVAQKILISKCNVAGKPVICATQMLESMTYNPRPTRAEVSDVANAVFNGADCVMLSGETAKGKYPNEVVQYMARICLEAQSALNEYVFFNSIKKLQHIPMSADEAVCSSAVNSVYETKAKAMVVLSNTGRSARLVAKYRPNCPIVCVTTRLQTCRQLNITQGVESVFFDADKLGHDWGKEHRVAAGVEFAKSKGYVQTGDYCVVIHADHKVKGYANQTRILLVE
Sequence of Cytochrome P450 3A4 (Homo sapiens) (P08684 whole entry, looked up): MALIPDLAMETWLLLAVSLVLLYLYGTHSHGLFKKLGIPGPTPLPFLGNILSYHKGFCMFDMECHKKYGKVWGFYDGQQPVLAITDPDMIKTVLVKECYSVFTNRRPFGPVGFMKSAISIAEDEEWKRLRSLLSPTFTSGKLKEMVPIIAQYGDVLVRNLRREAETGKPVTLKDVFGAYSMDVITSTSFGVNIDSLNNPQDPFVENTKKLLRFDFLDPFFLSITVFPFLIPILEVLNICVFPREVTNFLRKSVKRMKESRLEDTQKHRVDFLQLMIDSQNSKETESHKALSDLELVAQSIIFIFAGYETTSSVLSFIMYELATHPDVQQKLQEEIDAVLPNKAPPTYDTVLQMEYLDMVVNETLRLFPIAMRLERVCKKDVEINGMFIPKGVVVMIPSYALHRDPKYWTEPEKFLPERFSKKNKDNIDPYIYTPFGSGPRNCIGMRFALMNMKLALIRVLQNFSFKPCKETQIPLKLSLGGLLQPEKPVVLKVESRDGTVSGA
Sequence of Muscarinic acetylcholine receptor M1 (Rattus norvegicus) (P08482 whole entry, looked up): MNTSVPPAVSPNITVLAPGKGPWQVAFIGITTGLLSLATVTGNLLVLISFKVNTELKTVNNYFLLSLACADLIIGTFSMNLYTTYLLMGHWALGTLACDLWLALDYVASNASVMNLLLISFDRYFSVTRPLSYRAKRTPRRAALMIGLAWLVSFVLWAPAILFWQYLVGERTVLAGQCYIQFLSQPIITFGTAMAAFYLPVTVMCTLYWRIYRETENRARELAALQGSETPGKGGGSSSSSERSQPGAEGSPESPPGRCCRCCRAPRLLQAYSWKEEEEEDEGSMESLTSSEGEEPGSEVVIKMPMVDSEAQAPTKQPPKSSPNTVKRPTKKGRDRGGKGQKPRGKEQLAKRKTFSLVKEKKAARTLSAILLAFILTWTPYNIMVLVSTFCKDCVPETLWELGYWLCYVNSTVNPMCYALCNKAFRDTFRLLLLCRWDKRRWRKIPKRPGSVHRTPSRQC

On to `COc1ccc(/C(O)=C2\C(=O)C(=O)N(c3cc(C)on3)C2c2ccccc2OC)cc1` (configuration not stated), for which, in experiment [1], the activity change, negative = inhibition is -12.4%. Moreover, the Potency in experiment [2] was over 20.6 µM.
As to `Clc1ccc2nc(N3CCNCC3)nc(-c3ccccc3)c2c1`, the activity change, negative = inhibition in experiment [1] was 28.9%. The Potency in [2] is over 20.6 µM.
The matching figures for `N#CC1=C(N)C(C#N)(C#N)[C@H](c2ccncc2)[C@H]2CN(C(=O)OCc3ccccc3)CC=C12`: -27.2% and over 20.6 µM.
For `COc1cccc2c1C(=O)c1c(O)c3c(c(O)c1C2=O)C[C@](O)(C(=O)CO)C[C@H]3O[C@@H]1C[C@H](N)[C@H](O)[C@H](C)O1`, the Potency result in experiment [3] and in experiment [6] was “inactive” each time. Also, the activity, negative = inhibition in experiment [4] was 92.4% [activator] (active). The Potency in experiment [2] and in experiment [5] was over 20.6 µM each time.
Regarding `O=C(/C=C\c1ccc(O)c(O)c1)OCCc1ccccc1`, the Potency in [3] is 1 µM (active); in experiment [2] it was over 46 µM; in [5] it was over 46 µM. Further, the activity change, negative = inhibition in experiment [7] was -12.2% [at 38 µM]. In addition, the activity, negative = inhibition in experiment [4] was -10.7% [at 38 µM]. Besides, the Potency result in experiment [6], in experiment [9] and in [11] was “inactive” each time. Also, the outcome in experiment [8], in experiment [10], in experiment [12] and in experiment [13] was inactive.
As to `CCOC(=O)C1=C(N)c2ccccc2CC1C(C)C` (configuration not stated), the activity change, negative = inhibition in experiment [1] was -3.93%. In experiment [2], the Potency is over 20.6 µM.
On to `Cc1cc(C)c(/C=C2/C(=O)Nc3ccccc32)[nH]1`, for which the Potency in experiment [3] was 0.794 µM (active). In addition, in experiment [4], the activity, negative = inhibition is -25.4% [at 38 µM]. The Potency entry in [6], in experiment [14], in [15] and in experiment [16] was “inactive” in each case. In addition, the result in [8], in experiment [10], in experiment [12] and in experiment [13] was inactive.
Consider `Fc1ccc2[nH]c3c(N4CCSCC4)ncnc3c2c1`, for which, in experiment [1], the activity change, negative = inhibition is -16.7%. Also, the Potency in experiment [2] is over 20.6 µM.

Values taken from PubChem BioAssay (NCATS).
